High-throughput results: PubChem BioAssay, several laboratories
p97 inhibitor: human p97 ATPase inhibition. recombinant p97 ATPase, Kinase-Glo ATP luminescence, 3 h. inhibition, % at 8 µM. hit rate 0.42% among 220,000; in the data active means inhibition above about 15%;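 further: 0% = DMSO vehicle and 100% = wells lacking enzyme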
PREPL inhibitor: human PREPL enzyme inhibition. Q4J6C6. recombinant PREPL, fluorescence polarization activity-based probe. inhibition, % at 5.96 µM. hit rate 0.68% among 320,000. AID 2751; in the data active means inhibition above about 43%;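 further: 0% = enzyme with DMSO and 100% = wells lacking enzyme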
Rin1-Abl PPI inh: human Rin1-Abl interaction inhibition; inhibition, % at 7.35 µM; hit rate 0.4% among 360,000; P00519+Q13671; TR-FRET Rin1/Abl binding, biochemical; in the data active means inhibition above about 5%, passing the limit was not always enough
LYPLA2 counter: LYPLA2 (human) inhibition in PME1 counter-screen | inhibition, % at 5.9 µM | recombinant LYPLA2, FP-Rh probe fluorescence polarization | hit rate 0.38% among 320,000 | O95372;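 active means inhibition above the screen-wide mean plus 3 SD, limit set per campaign, cut at about 26% in these data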;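 further: 0% = LYPLA2 with DMSO and 100% = wells lacking LYPLA2 enzyme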
Target sequence (O95372 whole entry, looked up): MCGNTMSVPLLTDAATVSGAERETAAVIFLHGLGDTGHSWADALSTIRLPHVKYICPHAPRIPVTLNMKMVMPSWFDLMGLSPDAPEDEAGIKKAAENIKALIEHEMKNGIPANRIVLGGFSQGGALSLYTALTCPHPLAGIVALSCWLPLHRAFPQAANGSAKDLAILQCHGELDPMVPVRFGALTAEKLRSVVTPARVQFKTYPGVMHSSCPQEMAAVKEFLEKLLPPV
LYPLA1 inh: counter-screen for PME1 inhibitors: inhibitors of human LYPLA1; O75608; recombinant LYPLA1, FP-Rh probe fluorescence polarization; inhibition, % at 5.9 µM; hit rate 0.16% among 320,000; AID 2174;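 active means inhibition above the mean of all tested compounds plus 3 SD, set per campaign, cut at about 14% in these data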;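 further: inhibitors block serine hydrolase probe labeling of LYPLA1 so polarization falls; 0% = enzyme with DMSO and 100% = wells lacking LYPLA1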
Target sequence (O75608 whole entry, looked up): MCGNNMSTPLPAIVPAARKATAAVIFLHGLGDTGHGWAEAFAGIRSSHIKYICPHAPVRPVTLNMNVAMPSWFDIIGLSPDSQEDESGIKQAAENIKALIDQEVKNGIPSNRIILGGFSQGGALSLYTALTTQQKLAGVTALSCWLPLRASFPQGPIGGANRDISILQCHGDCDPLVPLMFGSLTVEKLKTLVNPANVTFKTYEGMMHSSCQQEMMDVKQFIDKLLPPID
Hck-Nef inh: blocks Nef-activated human Hck kinase; P08631; Recombinant Hck-YEEI plus Nef, Z-Lyte FRET kinase assay; inhibition, % at 20 µM; hit rate 0.68% among 220,000;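 active means Hck-Nef kinase inhibition above about 50%, limit read from the data; inactive means inhibition below that limit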;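 further: 0% = DMSO with Hck plus Nef and 100% = Hck alone without Nef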
Hck-Nef confirm: confirmation of Hck-Nef kinase inhibitors | calls only at 10 µM | shares compounds with Hck-Nef inh | Recombinant Hck-YEEI:Nef, Z-Lyte FRET kinase assay | hit rate 28% among 1,300;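 active means average inhibition of at least 50%, with Z-scores no higher than 3 in both the phospho-tyrosine peptide and fluorescence counterscreens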
* hit, by the source's call; i = inactive; x = not tested or not shown; + = active, no number. Shown are actives, neighbours in structure and some others; about 1.7% of the full set was active somewhere.

SMILES	p97 inhibitor	PREPL inhibitor	Rin1-Abl PPI inh	LYPLA2 counter	LYPLA1 inh	Hck-Nef inh	Hck-Nef confirm
CSCCC(NS(=O)(=O)c1ccc(C)cc1)C(=O)N1CCN(S(=O)(=O)c2ccc(F)cc2)CC1 (stereo not given)	x	14	3	7	1	x	x
CCc1cccc(NC(=O)COC(=O)c2c(C)nn(-c3ccccc3)c2C)c1	x	x	2	x	x	x	x
O=c1oc2c(CN3CCOCC3)c(O)c(Cl)cc2c2c1CCC2	-7	x	-2	x	x	158*	x
CCCC(=O)Oc1ccc2c(C)cc(=O)oc2c1	10	2	-1	7	3	77*	x
CC1(C)CC(=O)C2=C(C1)c1c(ccc3ccccc13)NC2c1cc([N+](=O)[O-])cc([N+](=O)[O-])c1O (stereo not given)	0	2	-2	-10	-6	51*	+
O=C1NN(c2ccc(Cl)cc2)C(=O)/C1=C\c1ccc(-c2cccc(C(=O)O)c2)o1	7	x	-1	x	x	53*	i
CCCCCCc1cc2cc(C(=O)NC)c(=N)oc2cc1O	3	1	-1	5	2	51*	i
c1ccc2c(c1)[nH]c1ccccc12	x	1	3	1	-2	x	x
O=CNn1cnc2c(oc3nc(-c4ccccc4)cc(-c4ccco4)c32)c1=O	2	2	1	-2	-3	55*	i
O=C(Nc1cccc(S(=O)(=O)N2CCCCC2)c1)C1CCCN1S(=O)(=O)c1ccccc1F (stereo not given)	x	-5	0	-5	0	x	x
NN1C(=O)/C(=C\c2ccco2)SC1=S	0	20	0	10	0	78*	i
CC(C)c1c(C(=O)N/N=C/C2CC=CCC2)nnn1-c1nonc1N (stereo not given)	x	4	2	8	1	x	x
CC(=O)N(C(C)=O)c1ncnc2c1c(-c1ccc(Cl)cc1)nn2C(C)(C)C	-2	4	-1	7	1	74*	i
O=[N+]([O-])c1ccc(N=NNc2ccccc2)cc1	-2	21	0	12	2	28	x
COc1ccc(Br)cc1/C=C/C(=O)NC(=S)Nc1ccc(Cl)c(C(=O)O)c1	3	-40	-1	-3	-7	58*	i
CCOc1ccccc1C(=O)Nc1ccc2nc(N3CCN(c4ncccn4)CC3)cc(C)c2c1	-2	16	x	3	1	64*	+
C/C(N)=C(/C#N)C(=O)CSc1nc2ccccc2c(=O)n1Cc1ccc(C)cc1	-5	-12	-50	-15	-8	55*	i
Cc1cc(C(c2cc(C)c(N)c(C)c2)c2ccco2)cc(C)c1N	x	-1	-2	-2	-1	x	x
COc1ccc(NC(=O)c2cc(-c3ccco3)nc3ccccc23)cc1S(=O)(=O)N1CCOCC1	13	12	1	-23	-17	33	x
Cc1ccc(OCC(O)CN2CCOCC2)cc1C (stereo not given)	x	2	1	6	3	x	x
C(=N\Nc1ncnc2sc3c(c12)CCC3)/c1ccncc1	-5	27	-7	-4	0	51*	i
Cc1ccc(C(=O)O/N=C(\c2ccccc2)c2ccncc2)cc1	4	88*	4	3	3	-15	x
Nc1c(Cl)ncnc1N/N=C/c1ccc(O)cc1	4	-1	-2	2	-1	52*	i
O=C(CSc1nc(C(F)(F)F)cc(=O)[nH]1)NCc1ccc2c(c1)OCO2	x	5	5	-2	3	x	x
Cc1ccc(CNC(=O)CCSCc2ccc(C)cc2)cc1	x	-20	0	2	-1	x	x
SMILES	p97 inhibitor	PREPL inhibitor	Rin1-Abl PPI inh	LYPLA2 counter	LYPLA1 inh	Hck-Nef inh	Hck-Nef confirm
O=C(O)c1cccc(Sc2cc(Cl)ccc2C(=O)O)c1	x	-2	2	-5	-2	x	x
Cn1c(COc2ccc(Br)cc2)nnc1SC1CCc2ccccc2C1=O (stereo not given)	1	-2	-1	0	-3	51*	i
O=C(N/N=C/c1ccncc1)c1ccc(NC(=O)c2ccc(Cl)cc2)cc1	0	23	2	-5	-5	58*	i
N#Cc1cc2c(=O)n3ccccc3nc2n(CCCn2ccnc2)c1=N	6	0	-10	2	-1	55*	i
O=C(NN=Cc1cccc([N+](=O)[O-])c1)c1cccc2ccccc12	x	x	1	x	x	x	x
O=C(Cc1cc(=O)oc2cc(O)ccc12)NCC1CCC(C(=O)O)CC1 (stereo not given)	1	-1	1	5	4	62*	x
COc1ccccc1C(=O)Nc1ccc(-c2nnn(CC(=O)NCc3ccco3)n2)cc1	-2	-9	0	-14	-7	51*	i
CCn1c(C)[n+](CC)c2ccc(S(=O)(=O)N(C)C)cc21	-2	16	-1	1	-1	-1	x
Cc1ccc(S(=O)(=O)N2CCC(C(=O)OCC(=O)N(C)C3CCCCC3)CC2)cc1C	x	-10	1	1	0	x	x
O=c1cc(C(F)(F)F)[nH]c2ccccc12	8	8	0	2	3	50*	i
Cc1ccc(-c2ccc(/C=N/N=C3/NC(=O)C(CC(=O)O)S3)o2)c([N+](=O)[O-])c1 (stereo not given)	4	23	0	4	-2	0	x
c1ccc(-c2oc3ncnc(NCCN4CCOCC4)c3c2-c2ccccc2)cc1	-6	-6	1	-9	-3	83*	+
Cc1cc(/C=C2\NC(=O)NC2=O)c(C)n1-c1cccnc1	6	-2	1	-5	-4	52*	i
COc1ccc2c(c1)[C@H]1[C@H](CO2)[C@H](c2ccccc2)[C@]2(C)C(=O)N[C@@H](C)C(=O)N12	x	0	x	-2	0	x	x
CCn1nc(C)c(NC(=O)/C=C/c2ccc(OC)c(COc3ccc(Cl)cc3Br)c2)c1C	-3	-4	2	0	-4	99*	i
COc1ccc(/C=N/Nc2nc(-c3ccc(C)cc3)c(NC(C)=O)s2)cc1	5	10	4	2	0	83*	i
CC1CC(C)CN(C(=O)C(C)N2CCN(S(=O)(=O)c3ccc(C(F)(F)F)cc3)CC2)C1 (stereo not given)	x	x	-1	x	x	x	x
Cc1cc(C)c(S(=O)(=O)N2CCCC(C(=O)N3CCCC3)C2)c(C)c1 (stereo not given)	x	-6	-2	1	4	x	x
CN(C)Cc1c(O)c(Cl)cc2c3c(c(=O)oc12)CCCC3	-4	6	-2	-2	-4	137*	x
